Assay [1] can be described thus: qHTS assay to test for compound auto fluorescence at 535 nm (green) in HEK293 cells (AID 720680). (Quantitative high-throughput screening tests each substance at several concentrations.)
The nature of assay [2]: qHTS assay to test for compound auto fluorescence at 460 nm (blue) in HEK293 cell free culture (AID 720681). In a few lines: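 Test compounds were pinned into cell-free culture medium (DMEM with 10% FBS) and fluorescence was read directly at Ex/Em 405/460 nm. Signals were expressed as fluorescence equivalents of triamterene, with DMSO vehicle as control.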
Assay [3] in a line: qHTS assay to test for compound auto fluorescence at 535 nm (green) in HEK293 cell free culture (AID 720682). In a few lines:
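Steps: dispense DMEM/10% FBS into empty wells; pin in compound or DMSO; measure fluorescence at 485/535 nm. Values are fluorescein equivalents.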

Assay [4] can be described thus: qHTS assay to test for compound auto fluorescence at 590 nm (red) in HEK293 cell free culture (AID 720683). Summed up: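 Tox21 10K library compounds were pinned into cell-free DMEM with 10% FBS and fluorescence was read at excitation 540 nm. Activity is expressed as Rose Bengal sodium equivalency.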
Assay [5] in a line: qHTS assay to test for compound auto fluorescence at 590 nm (red) in HepG2 cell free culture (AID 720684). In a few lines:
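Measured in medium alone (MEM containing 10% FBS) following pintool addition of compound; emission at 590 nm with 540 nm excitation, referenced to Rose Bengal sodium.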

The nature of assay [6]: qHTS assay to test for compound auto fluorescence at 460 nm (blue) in HepG2 cell free culture (AID 720685). Summed up: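 Compound (23 nL) or DMSO pinned into cell-free MEM with 10% FBS; blue fluorescence read at 405/460 nm excitation/emission, expressed as auto-fluorescence equivalency to triamterene.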
The nature of assay [7]: qHTS assay to test for compound auto fluorescence at 535 nm (green) in HepG2 cell free culture (AID 720686).
The nature of assay [8]: qHTS assay to test for compound auto fluorescence at 460 nm (blue) in HepG2 cells (AID 720687). Summed up: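 Cells (2,000/well in MEM with 10% FBS) attached overnight at 37 C, then were exposed to compound or DMSO for 1 hr at 37 C, 5% CO2. Fluorescence read at Ex/Em 405/460 nm, expressed as triamterene-equivalent signal.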
The target in assay [9] is Glucocorticoid receptor (Homo sapiens) (UniProt P04150). The experiment in a line: qHTS assay to identify small molecule antagonists of the glucocorticoid receptor (GR) signaling pathway (AID 720692; active = well fitted inhibition curve with a large enough effect in the signal ratio in the repeat runs, not every such curve was filed as active; the % refers to the signal ratio). Summed up: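 Dexamethasone (5 nM final) stimulated a stably integrated GRE-beta-lactamase reporter in HeLa cells during 18 h co-incubation with compounds; signal was quantified as fluorescence intensity of B/G FRET substrate after 2 h.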
Chain of Glucocorticoid receptor (Homo sapiens) (P04150 whole entry, looked up): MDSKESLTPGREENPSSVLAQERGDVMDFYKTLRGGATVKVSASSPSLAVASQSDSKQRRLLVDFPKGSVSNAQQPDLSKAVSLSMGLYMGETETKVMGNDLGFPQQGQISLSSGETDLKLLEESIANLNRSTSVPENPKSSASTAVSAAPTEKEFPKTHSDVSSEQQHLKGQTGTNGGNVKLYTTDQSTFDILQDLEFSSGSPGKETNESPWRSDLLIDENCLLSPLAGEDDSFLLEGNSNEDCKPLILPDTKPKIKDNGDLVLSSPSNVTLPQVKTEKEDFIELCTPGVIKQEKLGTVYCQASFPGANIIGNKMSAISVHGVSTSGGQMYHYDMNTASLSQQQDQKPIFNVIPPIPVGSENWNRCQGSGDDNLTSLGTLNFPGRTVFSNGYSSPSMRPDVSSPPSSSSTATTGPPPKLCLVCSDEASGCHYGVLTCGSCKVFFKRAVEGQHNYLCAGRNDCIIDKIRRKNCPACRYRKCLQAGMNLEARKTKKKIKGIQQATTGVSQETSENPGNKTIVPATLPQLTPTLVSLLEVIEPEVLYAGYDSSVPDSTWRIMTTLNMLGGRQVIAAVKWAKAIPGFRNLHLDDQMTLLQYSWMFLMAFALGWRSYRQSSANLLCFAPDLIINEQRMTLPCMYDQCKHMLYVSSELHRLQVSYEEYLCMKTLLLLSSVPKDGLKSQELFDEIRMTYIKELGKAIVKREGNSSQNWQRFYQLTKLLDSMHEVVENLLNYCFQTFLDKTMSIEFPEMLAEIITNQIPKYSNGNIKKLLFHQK

Assay [10] is described as follows: qHTS assay for identifying genotoxic compounds that show differential cytotoxicity against isogenic chicken DT40 cell lines with known DNA damage response pathways - wild type cell line (AID 743012). Note: nearly all actives have a fitted effect of over 60% in size. Note: potency is the fitted concentration of half-maximal effect. In a few lines: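 Using parental DT40 (300 cells/well), compounds delivered in DMSO incubate 40 h at 37 C/5% CO2. CellTiter-Glo reagent then stands 30 min at room temperature, and luminescence gives cell viability.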

Assay [11] can be described thus: qHTS assay for identifying genotoxic compounds that show differential cytotoxicity against isogenic chicken DT40 cell lines with known DNA damage response pathways - Rev3 mutant cell line (AID 743014). Note: nearly all actives have a fitted effect of over 55% in size.
The nature of assay [12]: qHTS assay for identifying genotoxic compounds that show differential cytotoxicity against isogenic chicken DT40 cell lines with known DNA damage response pathways - Rad54/Ku70 mutant cell line (AID 743015). Note: nearly all actives have a fitted effect of over 60% in size. Note: potency is the fitted concentration of half-maximal effect.
A short description of assay [13]: qHTS assay to identify small molecule antagonists of the androgen receptor (AR) signaling pathway - cell viability counter screen (AID 743033; note: nearly all actives have a fitted effect of over 45% in size).
A short description of assay [14]: qHTS assay to identify small molecule antagonists of the androgen receptor (AR) signaling pathway using the MDA cell line - cell viability counter screen (AID 743041; note: nearly all actives have a fitted effect of over 45% in size). In a few lines: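 Viability counter screen run alongside the AR antagonist reporter: cells seeded 5 h before compound, R1881 added, 16 h incubation at 37C without CO2, fluorescent CellTiter-Fluor signal quantified.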

Assay [15] in a line: qHTS assay to identify small molecule antagonists of the glucocorticoid receptor (GR) signaling pathway - cell viability counter screen (AID 720693). Note: nearly all actives have a fitted effect of over 55% in size.
Assay [16] can be described thus: qHTS assay to identify small molecule antagonists of the thyroid receptor (TR) signaling pathway - cell viability counter screen (AID 743064). Note: nearly all actives have a fitted effect of over 50% in size. Note: potency is the fitted concentration of half-maximal effect. Summed up: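 Plate GH3.TRE-Luc cells; incubate 4 h at 37 °C; add compound, then T3 to 1 nM final; incubate 23.5 h; add CellTiter-Fluor; incubate 30 min at 37 °C, 5% CO2; read fluorescence.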
Assay [17] addresses Androgen receptor (Homo sapiens) (UniProt P10275). The experiment in a line: qHTS assay to identify small molecule antagonists of the androgen receptor (AR) signaling pathway (AID 743035; active = well fitted inhibition curve with a large enough effect in the signal ratio in the repeat runs, not every such curve was filed as active; the % refers to the signal ratio). In a few lines:
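Using qHTS, AR-UAS-bla GripTite HEK293 cells received compound, then R1881, and were cultured 16 h at 37C/5% CO2 before a 2 h room-temperature LiveBLAzer B/G FRET substrate step and fluorescence measurement.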

The target is the same in assay [18]. As to the kind of experiment: qHTS assay to identify small molecule agonists of the androgen receptor (AR) signaling pathway using the MDA cell line (AID 743040; note: nearly all actives have a fitted effect of over 20% in size). Summed up:
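Luminescence from ONE-Glo, read after 30 min at room temperature, reflects MMTV-driven luciferase in MDA-kb2 cells (AR- and GR-responsive). Treatment lasted 16 h at 37C, 0% CO2.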

The target is the same in assay [19]. As to the kind of experiment: qHTS assay to identify small molecule antagonists of the androgen receptor (AR) signaling pathway using the MDA cell line (AID 743042; note: nearly all actives have a fitted effect of over 55% in size). Summed up:
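MDA-kb2 cells (human breast carcinoma, stably carrying an MMTV-luciferase reporter responsive to AR and GR) were plated at 3,000 cells/well and preincubated 5 hr at 37C, then given compound plus R1881 agonist for 16 h. ONE-Glo luminescence was read.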

A number with no mark means an inactive call. Inconclusive results are not listed. The source made the active and inactive calls. Unless noted, calls come from the whole dose curve; as a rule, active = well fitted curve in the direction sought with a large enough effect in the repeat runs; inconclusive = weak or mixed curves; inactive = no such curve, though single readings can be large; an effect the other way counts as inactive or inconclusive.
% is set by controls: 0 for no effect and ±100 for the full control effect.

Chain of Androgen receptor (Homo sapiens) (P10275 whole entry, looked up): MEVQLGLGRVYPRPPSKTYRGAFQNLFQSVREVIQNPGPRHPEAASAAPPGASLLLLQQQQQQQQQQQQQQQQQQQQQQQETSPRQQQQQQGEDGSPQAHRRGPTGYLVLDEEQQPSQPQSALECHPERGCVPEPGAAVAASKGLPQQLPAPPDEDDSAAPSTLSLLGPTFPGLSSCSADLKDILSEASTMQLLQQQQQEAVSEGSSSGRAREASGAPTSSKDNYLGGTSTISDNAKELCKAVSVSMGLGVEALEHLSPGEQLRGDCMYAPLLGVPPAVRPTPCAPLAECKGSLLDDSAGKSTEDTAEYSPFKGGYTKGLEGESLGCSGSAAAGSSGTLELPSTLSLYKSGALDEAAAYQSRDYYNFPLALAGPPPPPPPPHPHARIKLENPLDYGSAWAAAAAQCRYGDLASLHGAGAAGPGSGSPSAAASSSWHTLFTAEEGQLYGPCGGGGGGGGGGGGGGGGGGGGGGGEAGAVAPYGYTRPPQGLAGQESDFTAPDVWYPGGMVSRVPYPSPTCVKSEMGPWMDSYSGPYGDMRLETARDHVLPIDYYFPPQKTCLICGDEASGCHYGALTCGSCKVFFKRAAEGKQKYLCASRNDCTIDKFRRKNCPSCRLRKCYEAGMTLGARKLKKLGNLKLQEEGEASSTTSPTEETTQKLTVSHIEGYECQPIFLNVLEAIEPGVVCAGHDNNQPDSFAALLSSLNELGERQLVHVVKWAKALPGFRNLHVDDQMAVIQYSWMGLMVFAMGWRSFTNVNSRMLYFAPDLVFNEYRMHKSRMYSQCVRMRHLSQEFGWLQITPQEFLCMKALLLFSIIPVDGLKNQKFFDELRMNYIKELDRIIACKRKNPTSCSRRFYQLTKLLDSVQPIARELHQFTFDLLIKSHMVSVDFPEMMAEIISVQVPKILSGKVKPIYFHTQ

For the molecule `C1CSCCS1`, the result in [1], in assay [2], in [3], in [4], in assay [5] and in assay [6] was inactive. Also, the molecule was classed as inactive in [7], in assay [8] and in assay [13]. Also, the Potency entry in assay [9], in assay [10], in assay [11], in assay [12] and in [14] was “inactive” throughout.

Regarding `CCCCCCCCCCCCOCCOS(=O)(=O)O`, the result in assay [1], in assay [2], in assay [3], in assay [4], in assay [5] and in assay [6] was inactive. For the same molecule, the molecule was called inactive in [7], in assay [8], in assay [15] and in assay [13]. In addition, the Potency result in assay [10], in assay [11] and in assay [14] was “inactive” in each case.

As for `Cc1ccc([N+](=O)[O-])c(N)c1`, the call in assay [1], in assay [2], in [3], in assay [4], in [5] and in assay [6] was inactive. Moreover, the molecule was called inactive in [7], in assay [8], in assay [15] and in assay [13]. The Potency result in assay [10], in assay [11], in assay [12], in assay [14] and in assay [16] was “inactive” each time.

Consider `CC1(C)O[C@@H]2C[C@H]3[C@@H]4CCC5=CC(=O)CC[C@]5(C)[C@@]4(F)[C@@H](O)C[C@]3(C)[C@]2(C(=O)CCl)O1`, for which, in [1], the fluorescence, % of fluorescein was -0.0811% [at 18.6 µM]. Further, the fluorescence, % of fluorescent control in assay [2] is -0.106% [at 18.6 µM]; in assay [4], -0.0463% [at 18.6 µM]; in assay [6], 0.0173% [at 18.6 µM]; in assay [8], -0.0673% [at 18.6 µM]. Further, in assay [3], the activity change was 0.0954% [at 18.6 µM]. In addition, the fluorescence, % of Rose Bengal in assay [5] is 0.173% [at 18.6 µM]. Also, the fluorescence, % of fluorescein control in [7] was 0.0501% [at 18.6 µM]. Besides, the call in [15] and in [13] was inactive. The Potency entry in assay [10], in [11], in [12] and in [16] was “inactive” each time.

`O=C(Cl)c1cccc([N+](=O)[O-])c1`: the call in [1], in assay [2], in [3], in [4], in assay [5] and in assay [6] was inactive. For the same molecule, the result in assay [7], in [8], in assay [15] and in assay [13] was inactive. For the same molecule, the Potency result in assay [9] and in [14] was “inactive” throughout.

With `NC(Cc1ccc(F)cc1)C(=O)O` (stereo not drawn), the fluorescence, % of fluorescein in assay [1] was 0.0426% [at 3.72 µM]. In addition, the fluorescence, % of fluorescent control is -0.189% [at 3.72 µM] in [2], 0.0018% [at 3.72 µM] in [4], -0.0373% [at 3.72 µM] in assay [6] and -0.0921% [at 3.72 µM] in [8]. The activity change in [3] was 0.0132% [at 3.72 µM]. Besides, the fluorescence, % of Rose Bengal in [5] is -0.117% [at 3.72 µM]. The fluorescence, % of fluorescein control in assay [7] is -0.0064% [at 3.72 µM]. Moreover, the values for the viability change, negative = cytotoxic in assay [15] and in [14] were -1.1% [at 7.04 µM] and -1.4% [at 8.47 µM], respectively. For the same molecule, the values for the Potency in assay [12] and in [16] were 1.87 µM (active) and 2.64 µM (active), respectively. The activity change, negative = cytotoxicity in [13] was -0.148% [at 7.04 µM].

For the molecule `CN(CC1(C)CCCO1)S(=O)(=O)c1ccc(Cl)c(S(N)(=O)=O)c1` (stereo not drawn), the outcome in assay [1], in assay [2], in assay [3], in [4], in [5] and in assay [6] was inactive. Also, the result in assay [7], in [8] and in assay [13] was inactive. The Potency result in assay [10], in [11], in assay [12], in assay [14] and in assay [16] was “inactive” in each case.

With `Cc1ccccc1C(=O)Nc1ccc(C(=O)N2CCCC(O)c3cc(Cl)ccc32)c(C)c1` (stereo not drawn), the outcome in [1], in assay [2], in [3], in assay [4], in assay [5] and in [6] was inactive. Moreover, the result in assay [7], in assay [8] and in [15] was inactive. Further, the Potency in assay [10] was 26.6 µM (active). In addition, the Potency entry in assay [14] and in assay [16] was “inactive” in each case.

As for `O=Cc1ccc(F)c(Br)c1`, the result in assay [1], in assay [2], in [3], in assay [4], in assay [5] and in assay [6] was inactive. Moreover, the molecule was classed as inactive in assay [7], in assay [8], in assay [15] and in assay [13]. Also, the Potency entry in [10], in assay [11], in assay [14] and in assay [16] was “inactive” throughout.

For the molecule `CCCCNc1cc(C(=O)O)cc(S(N)(=O)=O)c1Oc1ccccc1`, in [1], the fluorescence, % of fluorescein was -0.0725% [at 18.6 µM]. The fluorescence, % of fluorescent control is -0.0083% [at 18.6 µM] in assay [2], -0.0094% [at 18.6 µM] in assay [4], -0.0399% [at 18.6 µM] in [6] and -0.0058% [at 18.6 µM] in [8]. In addition, in assay [3], the activity change is -0.0379% [at 18.6 µM]. Moreover, the fluorescence, % of Rose Bengal in assay [5] was 0.449% [at 18.6 µM]. Besides, the fluorescence, % of fluorescein control in assay [7] was 0.0191% [at 18.6 µM]. For the same molecule, in [15], the molecule was classed as inactive. The Potency entry in assay [10], in [11], in assay [12], in assay [14] and in assay [16] was “inactive” each time.

For `O=C1CCC(C2CCCCC2)CC1`, the outcome in assay [1], in assay [2], in assay [3], in assay [4], in assay [5] and in assay [6] was inactive. The molecule was classed as inactive in [7], in [8] and in [13]. Further, the Potency result in assay [9], in assay [10], in assay [11], in assay [12], in assay [14] and in assay [16] was “inactive” throughout.

As for `CC(C)(CO)[C@@H](O)C(=O)NCCC(=O)O`, the molecule was called inactive in assay [1], in assay [2], in assay [3], in assay [4], in [5] and in assay [6]. Also, the result in [7], in assay [8], in assay [15] and in [13] was inactive. The Potency entry in assay [10], in assay [11], in assay [12], in assay [14] and in assay [16] was “inactive” throughout.

On to `COC(=O)C(C)O` (stereo not drawn), for which the call in assay [1], in [2], in assay [3], in assay [4], in [5] and in assay [6] was inactive. Besides, the outcome in assay [7], in assay [8], in assay [15], in assay [13] and in assay [19] was inactive. Moreover, the Potency entry in [10], in assay [11], in assay [12], in [17], in [18] and in assay [14] was “inactive” throughout. Besides, the Potency entry in assay [16] is “inactive”.

Consider `CC(C)O`, for which the call in assay [1], in [2], in [3], in assay [4], in assay [5] and in assay [6] was inactive. In addition, the molecule was classed as inactive in assay [7], in [8], in [15] and in [13]. Moreover, the Potency result in [10], in assay [11], in [12], in [14] and in assay [16] was “inactive” each time.

On to `CC(C)NC[C@@H](O)COc1cccc2ccccc12`, for which the molecule was called inactive in [1], in assay [2], in assay [3], in assay [4], in assay [5] and in [6]. Besides, the molecule was called inactive in assay [7], in assay [8] and in assay [15]. For the same molecule, the Potency in [10] was 26.6 µM (active).
